The results in this text go back to PubChem BioAssay AID540256 (National Center for Advancing Translational Sciences (NCATS), 2011).

Out of some 300,000 compounds screened, about 3,700 (1.2%) were called active. Another 20% or so got no clear call; they are omitted. Calls follow the shape of the full dose curve; tested in HEK293 cells. The sample as a whole holds a higher share of actives than the screen did.
% is scaled to controls: 0 for no effect and ±100 for the full control effect; potency is read from the fitted curve at half-maximal effect.

This assay can be described thus: qHTS for Inhibitors of binding or entry into cells for Lassa Virus. Also: nearly all actives have a fitted effect of over 50% in size. The note with it: Lassa virus pseudotype entry inhibition, cell reporter; series mostly up to 37.9 µM; activity change, negative = inhibition: at the top concentration.
On to `O=C(CCC1CCCCC1)Nc1cc(C(F)(F)F)ccc1N1CCOCC1`, for which the “activity change, negative = inhibition” value was -7.6% (inactive). In the case of `CCOc1ccc2[nH]c(=O)c(CN(CCCO)S(=O)(=O)c3ccc(F)cc3)cc2c1`, the “activity change, negative = inhibition” value was -23% (inactive). In the case of `COc1c(Cl)cc(Cl)cc1C(=O)Nc1cccc2cccnc12`, the “activity change, negative = inhibition” value was 6.22% [at 46.1 µM] (inactive).

As for `Nc1c(-c2ccccc2)nnn1Cc1ccccc1`, the “activity change, negative = inhibition” value was -13.1% [at 46.1 µM] (inactive). Turning to `Cc1ccc(S(=O)(=O)c2nc(-c3cccs3)oc2NCc2cccnc2)cc1`, the “activity change, negative = inhibition” value is 2.99% (inactive). Consider `CN(c1ccccc1)S(=O)(=O)c1ccc(Cl)c(C(=O)OCC(N)=O)c1`, for which the “activity change, negative = inhibition” value was 0.528% (inactive). On to `CC(C)(CO)CNC(=O)c1ccc2[nH]c(O)c(N=Nc3ccc(S(N)(=O)=O)cc3)c2c1`, for which the Potency was 1.58 µM (active). Consider `O=C(Nc1ncccc1O)c1ccc(C(=O)c2ccccc2)cc1`, for which the “activity change, negative = inhibition” value was 1.16% (inactive).

For `O=C(CCc1ccccc1Cl)Nc1ccc(S(=O)(=O)Nc2nccs2)cc1`, the “activity change, negative = inhibition” value is -5.82% (inactive). As for `COc1ccc(-c2cc(=O)oc3cc(OC(C)C(=O)Nc4ccc(CN5CCOCC5)cc4)ccc23)cc1` (stereo unspecified), the “activity change, negative = inhibition” value was -28.8% [at 46.1 µM] (inactive). On the same count and under the same terms, in the case of `O=C(Cc1ccc(S(=O)(=O)N2CCOCC2)s1)Nc1ccc(Br)c(C(F)(F)F)c1` it was -16.6% (inactive). Same read-out and setting: the same measure for `CCOc1ccc(N(Cc2ccccc2)C(=O)c2nc(SCC)ncc2Cl)cc1`: -1.9% [at 46.1 µM] (inactive); for `COC(=O)c1ccc(NS(=O)(=O)c2cc3c4c(c2)C(C)C(=O)N4CCC3)cc1` (stereo unspecified): -10.9% (inactive). The same measure, in the same setting: in the case of `Cc1ccc(OCCSc2nc3ccc(NC(=O)COc4ccc(C)cc4)cc3s2)cc1` it was 6.03% [at 46.1 µM] (inactive); in that of `COC(=O)c1cc(C(=O)OC)n2ccc3cc(OC)c(OC)cc3c12`, 21.2% [at 14.3 µM] (inactive); in that of `COc1ccccc1C(=O)c1ccccc1C(=O)c1ccccc1`, -0.819% [at 46.1 µM] (inactive).

Take `CC(C)(CNC(=O)c1ccc(Cl)c(S(=O)(=O)N2CCc3ccccc3C2)c1)N1CCOCC1`: the Potency is 11.2 µM (active). `c1ccc(-c2cc3c(NCC4COc5ccccc5O4)ncnc3s2)cc1` (stereo unspecified): the Potency was 11.6 µM (active). On to `C(=N\Nc1ccc2ccccc2n1)/c1ccc2c(c1)OCO2`, for which the Potency is 2.24 µM (active). Take `S=C(Nc1cccc(Br)c1)N1CCn2cccc2C1c1cccnc1` (stereo unspecified): the Potency is 7.94 µM (active).

On to `CC1CN/C(=C\C(=O)c2ccc(Br)cc2)C(=O)N1` (stereo unspecified), for which the Potency is 8.2 µM (active). On the same count and under the same terms, in the case of `CN(C)S(=O)(=O)c1cccc(NC(=O)Cc2ccsc2)c1` it was 2.82 µM (active). For the molecule `CC(C)c1cc(N=O)cc(C(C)C)c1O`, the “activity change, negative = inhibition” value was 0.0792% (inactive). On to `O=c1[nH]c2c(c(=O)n1-c1ccccc1)CCO2`, for which the “activity change, negative = inhibition” value is -1.14% (inactive). Still for that read-out and setting: in the case of `O=C1NC(=O)C(CCc2ccccc2)(c2ccccc2)N1` (stereo unspecified) it was -11.9% (inactive). As for `CN(C)S(=O)(=O)c1ccc(N2CCCC2)c(C(=O)Nc2ccc(Br)cc2F)c1`, the “activity change, negative = inhibition” value is -5.54% (inactive). Turning to `O=c1c(-c2cccc(Cl)c2)c[nH]n1-c1ccccc1`, the “activity change, negative = inhibition” value was -0.387% (inactive).

`N#Cc1ccccc1S(=O)(=O)N1CCN(C(=O)c2cc(-c3ccccc3)nn2-c2ccccc2)CC1`: the “activity change, negative = inhibition” value is -31.9% (inactive). In the case of `O=C(Cn1c(-c2cccs2)cc2ccccc21)NCCc1ccc(Cl)cc1`, the “activity change, negative = inhibition” value is 8.67% [at 46.1 µM] (inactive).

With `CC1CCN(c2ccc(-c3ccc(NC(=O)c4ccco4)cc3)nn2)CC1`, the “activity change, negative = inhibition” value was 13.7% (inactive). For the molecule `Cc1cccc(C=CC(=O)c2ccc(Cl)cc2)c1`, the “activity change, negative = inhibition” value was -0.612% (inactive). Turning to `O=C(Nc1ccccc1F)c1cc(S(=O)(=O)N2CCCCC2)cs1`, the Potency is 20.6 µM (active).

For the molecule `O=C(c1ccccc1)N1CCN(C(=O)c2cc3nc(-c4ccccc4)cc(C(F)(F)F)n3n2)CC1`, the Potency is 11.2 µM (active).

On to `c1ccc2c(c1)OC1OC2Oc2ccccc21`, for which the “activity change, negative = inhibition” value was 2.34% [at 46.1 µM] (inactive). The same measure, in the same setting: in the case of `C[C@]12CCC(=O)C=C1C=CC1C2CC[C@@]2(C)C1CC[C@@]21CCC(=O)O1` (stereo partly specified) it was 7.55% [at 46.1 µM] (inactive). Turning to `O=C(CN1C(=O)NC2(CCCCC2)C1=O)NCCc1c[nH]c2ccccc12`, the “activity change, negative = inhibition” value is -1.27% (inactive). Same read-out and setting: the same measure for `CC(C)CC(=O)NC(=S)NCc1ccccc1`: -2.95% (inactive). Regarding `Cc1ccc(Nc2nnc(SCc3ccccc3)s2)cc1`, the “activity change, negative = inhibition” value was 4.02% (inactive). For the molecule `Cc1c(C(=O)N2CCCc3ccccc32)oc2ccccc12`, the “activity change, negative = inhibition” value was 0.632% [at 46.1 µM] (inactive). Turning to `Cc1cc(C)nc(Nc2n[nH]c(-c3ccccc3N)n2)n1`, the Potency is 6.31 µM (active). In the case of `CNN/C(N=Cc1ccc([N+](=O)[O-])s1)=N\S(=O)(=O)c1cc(C)c(Cl)cc1SCc1ccccc1`, the “activity change, negative = inhibition” value was -0.987% (inactive).

Take `CCOc1ccc(Br)cc1S(=O)(=O)Nc1ccc(S(=O)(=O)Nc2cc(C)on2)cc1`: the “activity change, negative = inhibition” value is 9.12% [at 46.1 µM] (inactive).

Turning to `CCOC(=O)C1CCN(C(=O)CN2C(=O)NC(C)(c3ccc4cc(OC)ccc4c3)C2=O)CC1` (stereo unspecified), the “activity change, negative = inhibition” value is -0.475% [at 46.1 µM] (inactive). The same measure, in the same setting: the same measure for `CC(=NNC(=O)c1ccncc1)c1ccc(Cl)c(Cl)c1`: 0.42% [at 46.1 µM] (inactive). On to `CCc1noc(C)c1C(=O)N1CCCC(N2CCN(c3ccc(F)cc3)CC2)C1` (stereo unspecified), for which the “activity change, negative = inhibition” value is 5.55% (inactive). With `COC(=O)c1ccc(CSc2ccccc2C)o1`, the “activity change, negative = inhibition” value is 18.4% (inactive). Still for that read-out and setting: in the case of `CC(=O)CSc1nc(CCc2ccccc2)c(C#N)c(=O)[nH]1` it was -8.72% [at 46.1 µM] (inactive); in that of `C=CCn1c(=N)n(CC(O)COc2ccc(OC)cc2)c2ccccc21` (stereo unspecified), -1.13% (inactive). `COc1ccc(/C=C(/NC(=O)c2ccco2)C(=O)Nc2ccc(C(C)=O)cc2)cc1`: the “activity change, negative = inhibition” value was -17.3% (inactive). For the molecule `CN(C(=O)CSc1cccc[n+]1[O-])C1CCCCC1`, the “activity change, negative = inhibition” value is 11.1% (inactive).

Regarding `CSCCC(NC(=O)COc1ccccc1)C(=O)OCc1ccc(Cl)cc1` (stereo unspecified), the “activity change, negative = inhibition” value was 3.24% (inactive).
